Measured values published in PubChem BioAssay AID1159580 (chemical genetic matrix, 2015).
Values joined by “and” are separate entries in the source; they are usually repeats but may differ in a detail not shown here. Identical values can stand only once. In all, about 5,500 compounds went through this assay and about 2,000 (36%) were called active. Another 18% or so got no clear call; they are omitted. Cut-off read from the data, not from the text of the source: active = normalized growth mostly below about 0.91 (no sharp cut-off); inconclusive = no clear call, values can overlap the other calls; inactive = mostly above about 0.92. The list shows a part of the results.

Assay: chemical genetic growth profiling, strain panel (AID 1159580);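 note: tested at 20 µM; growth read once vehicle control cultures reached saturation at 30 °C; 1 = growth at the plate median or of vehicle wells; lower values mean less growth of the strain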
Conditions: S. cerevisiae deletion strains, growth OD

Measured: normalized growth

CC12CCC(=O)C=C1CCC1C2[C@@H](O)CC2(C)C1CC[C@]2(O)C(=O)COP(=O)(O)O (stereo partly drawn)
inactive: locus YAL013W, strain DEP1, hits give low values 1.02 | locus YAL021C, strain ccr4, hits give low values 1 | locus YAL026C, strain drs2, hits give low values 0.999 | locus YAL030W, strain snc1, hits give low values 1.01 | locus YBL061C, strain skt5, hits give low values 0.998 | locus YBR009C, strain hhf1, hits give low values 0.994 | locus YBR021W, strain FUR4, hits give low values 1.02 | locus YBR023C, strain chs3, hits give low values 0.992 | locus YBR171W, strain sec66, hits give low values 1 | locus YBR229C, strain ROT2, hits give low values 1.01 | locus YBR231C, strain swc5, hits give low values 0.989 | locus YBR279W, strain paf1, hits give low values 1 | locus YCL011C, strain gbp2, hits give low values 0.991 | locus YCL016C, strain dcc1, hits give low values 0.973 | locus YCL029C, strain bik1, hits give low values 1.01 | locus YCL061C, strain MRC1, hits give low values 0.999 | locus YCL069W, strain vba3, hits give low values 1.01 | locus YCR088W, strain abp1, hits give low values 0.995 | locus YDL005C, strain med2, hits give low values 0.997 | locus YDL035C, strain GPR1, hits give low values 1.01 | locus YDL040C, strain nat1, hits give low values 1.01 | locus YDL074C, strain BRE1, hits give low values 1.02 | locus YDL101C, strain DUN1, hits give low values 1.01 | locus YDL185W, strain tfp1, hits give low values 1 | locus YDL192W, strain arf1, hits give low values 1.01 | locus YDR001C, strain nth1, hits give low values 0.996 | locus YDR069C, strain doa4, hits give low values 1.01 | locus YDR101C, strain arx1, hits give low values 1.03 | locus YDR137W, strain rgp1, hits give low values 0.992 | locus YDR150W, strain NUM1, hits give low values 1.02 | locus YDR159W, strain sac3, hits give low values 1 | locus YDR162C, strain NBP2, hits give low values 1.01 | locus YDR195W, strain ref2 0.992 | locus YDR297W, strain sur2, hits give low values 0.996 | locus YDR318W, strain mcm21, hits give low values 0.999 | locus YDR334W, strain swr1, hits give low values 0.998 | locus YDR335W, strain msn5, hits give low values 1.01 | locus YDR388W, hits give low values 1 | locus YDR392W, strain spt3, hits give low values 0.928 | locus YDR502C, strain sam2, hits give low values 1 | locus YEL003W, strain gim4, hits give low values 1 | locus YEL037C, strain rad23, hits give low values 1.01 | locus YEL061C, strain CIN8 (second series), hits give low values 1 | locus YEL061C, strain CIN8, hits give low values 1.02 | locus YER015W, strain faa2, hits give low values 1 | locus YER016W, strain bim1, hits give low values 1 | locus YER110C, hits give low values 1.01 | locus YER111C, strain swi4, hits give low values 1 | locus YER155C, strain BEM2 (second series), hits give low values 1.01 | locus YER155C, strain BEM2, hits give low values 1.01 | locus YER167W, strain BCK2, hits give low values 1.01 | locus YFR010W, strain ubp6, hits give low values 1.01 | locus YGL078C, strain dbp3, hits give low values 0.994 | locus YGL086W, strain mad1, hits give low values 1 | locus YGL167C, strain pmr1, hits give low values 0.996 | locus YGL173C, strain kem1, hits give low values 0.995 | locus YGL227W, strain vid30, hits give low values 0.996 | locus YGL240W, strain doc1, hits give low values 1.01 | locus YGL248W, strain PDE1, hits give low values 1 | locus YGL253W, strain hxk2, hits give low values 1.01 | locus YGR078C, strain PAC10, hits give low values 1.01 | locus YGR135W, strain pre9, hits give low values 0.997 | locus YGR229C, strain SMI1, hits give low values 1.02 | locus YGR252W, strain gcn5, hits give low values 0.958 | locus YHR013C, strain ard1, hits give low values 0.991 | locus YHR027C, strain rpn1, hits give low values 0.994 | locus YHR030C, strain SLT2, hits give low values 1.02 and 0.987 | locus YHR079C, strain IRE1 (second series), hits give low values 1 | locus YHR079C, strain IRE1, hits give low values 0.96 | locus YHR094C, strain hxt1, hits give low values 1.01 | locus YHR129C, strain ARP1, hits give low values 1.01 | locus YHR142W, strain chs7, hits give low values 0.993 | locus YHR200W, strain rpn10, hits give low values 1.01 | locus YIL066C, strain RNR3, hits give low values 1.02 | locus YIL073C, strain SPO22, hits give low values 1.01 | locus YIL125W, strain kgd1, hits give low values 0.985 | locus YIR030C, strain dcg1, hits give low values 1.01 | locus YJL092W, strain hpr5, hits give low values 1 | locus YJL095W, strain BCK1 (second series), hits give low values 0.995 | locus YJL095W, strain BCK1, hits give low values 1.01 and 0.981 | locus YJL115W, strain asf1, hits give low values 0.997 | locus YJL129C, strain trk1, hits give low values 1.01 | locus YJL134W, strain LCB3, hits give low values 1.01 | locus YJL154C, strain vps35, hits give low values 1 | locus YJL164C, strain tpk1, hits give low values 0.995 | locus YJL166W, strain qcr8, hits give low values 0.986 | locus YJL168C, strain set2, hits give low values 0.998 | locus YJL187C, strain SWE1 (second series), hits give low values 1.01 | locus YJL187C, strain SWE1, hits give low values 1 | locus YJR043C, strain POL32, hits give low values 1.02 | locus YJR066W, strain TOR1, hits give low values 0.917 | locus YKL009W, strain mrt4, hits give low values 1.01 | locus YKL068W, hits give low values 1.01 | locus YKL085W, strain MDH1 (second series), hits give low values 1 | locus YKL085W, strain MDH1, hits give low values 1 | locus YKL160W, strain elf1, hits give low values 0.985 | locus YKL190W, strain CNB1, hits give low values 1.02 | locus YKR001C, strain vps1, hits give low values 0.997 | locus YKR026C, strain gcn3, hits give low values 1.01 | locus YKR091W, strain srl3, hits give low values 1 | locus YLL001W, strain dnm1, hits give low values 0.982 | locus YLL026W, hits give low values 1 | locus YLL041C, strain sdh2, hits give low values 0.997 | locus YLR027C, strain aat2, hits give low values 1.01 | locus YLR039C, strain RIC1, hits give low values 0.976 | locus YLR058C, strain SHM2, hits give low values 1 | locus YLR102C, strain apc9, hits give low values 0.998 | locus YLR113W, strain HOG1, hits give low values 1 | locus YLR221C, strain rsa3, hits give low values 0.986 | locus YLR258W, strain gsy2, hits give low values 1.03 | locus YLR262C, strain YPT6 (second series), hits give low values 0.987 | locus YLR262C, strain YPT6, hits give low values 1.06 | locus YLR268W, strain sec22, hits give low values 0.993 | locus YLR320W, strain mms22, hits give low values 0.994 | locus YLR330W, strain CHS5, hits give low values 1.01 | locus YLR342W, strain FKS1 (second series), hits give low values 1 | locus YLR342W, strain FKS1, hits give low values 1 | locus YLR357W, strain rsc2, hits give low values 0.998 | locus YLR370C, strain arc18, hits give low values 1.01 | locus YLR371W, strain rom2, hits give low values 0.994 | locus YLR384C, strain iki3, hits give low values 0.995 | locus YLR418C, strain cdc73, hits give low values 0.982 | locus YML016C, strain PPZ1, hits give low values 1 | locus YML032C, strain rad52, hits give low values 0.991 | locus YML120C, strain ndi1, hits give low values 0.995 | locus YML124C, strain tub3, hits give low values 0.999 | locus YMR058W, strain fet3, hits give low values 0.998 | locus YMR078C, strain ctf18, hits give low values 1 | locus YMR125W, strain sto1, hits give low values 0.997 | locus YMR129W, hits give low values 1 | locus YMR205C, strain PFK2, hits give low values 0.983 | locus YMR223W, strain ubp8, hits give low values 0.993 | locus YMR231W, strain pep5, hits give low values 1 | locus YMR263W, strain SAP30, hits give low values 1.02 | locus YMR307W, strain GAS1, hits give low values 0.988 | locus YNL067W, strain RPL9B, hits give low values 1.02 | locus YNL071W, strain lat1, hits give low values 1 | locus YNL128W, strain TEP1, hits give low values 1.03 | locus YNL183C, strain NPR1, hits give low values 0.951 | locus YNL209W, strain ssb2, hits give low values 1 | locus YNL233W, strain BNI4, hits give low values 1.01 | locus YNL248C, strain rpa49, hits give low values 1.01 | locus YNL250W, strain rad50, hits give low values 1 | locus YNL271C, strain bni1, hits give low values 1 | locus YNL298W, strain CLA4, hits give low values 0.992 | locus YNL307C, strain MCK1, hits give low values 1 | locus YNL322C, strain KRE1 (second series), hits give low values 0.999 | locus YNR049C, strain mso1, hits give low values 0.995 | locus YNR052C, strain pop2, hits give low values 0.998 | locus YOL012C, strain htz1 0.651 | locus YOL147C, strain pex11, hits give low values 1.01 | locus YOR001W, strain rrp6, hits give low values 0.989 | locus YOR061W, strain CKA2, hits give low values 1 | locus YOR069W, strain VPS5, hits give low values 1.01 | locus YOR070C, strain gyp1, hits give low values 0.999 | locus YOR080W, strain dia2, hits give low values 0.999 | locus YOR083W, strain WHI5, hits give low values 0.993 | locus YOR106W, strain vam3, hits give low values 0.976 | locus YOR136W, strain idh2, hits give low values 0.995 | locus YOR144C, strain elg1, hits give low values 1 | locus YOR184W, strain ser1, hits give low values 0.992 | locus YOR231W, strain MKK1, hits give low values 0.981 | locus YOR265W, strain rbl2, hits give low values 1 | locus YOR270C, strain vph1, hits give low values 1.01 | locus YOR290C, strain snf2, hits give low values 0.914 | locus YOR316C, strain cot1, hits give low values 1.01 | locus YPL051W, strain arl3, hits give low values 0.986 | locus YPL055C, strain LGE1, hits give low values 1.01 | locus YPL078C, strain atp4, hits give low values 0.995 | locus YPL106C, strain sse1, hits give low values 0.969 | locus YPL240C, strain hsp82, hits give low values 0.991 | locus YPL241C, strain CIN2, hits give low values 1.01 | locus YPL256C, strain CLN2, hits give low values 0.957 | locus YPR119W, strain clb2, hits give low values 1 | locus YPR141C, strain kar3, hits give low values 1.01 | locus YPR163C, strain tif3, hits give low values 1.01 | locus YPR167C, strain met16, hits give low values 0.998 | strain wtn01, hits give low values 1
